# Source: PubChem BioAssay
# Only a selection was taken, and hits are over-represented in it overall.
# HT1080-NT tox – kills 2HG-producing HT-1080-NT fibrosarcoma cells | HT-1080-NT fibrosarcoma viability, CellTiter-Glo ATP luminescence, 48 h | Potency, µM (titrated, usually from 46.1 µM), for inactives: top-dose activity, negative = less viability, actives largely listed as cytotoxic | actives 1.6% (n = 360,000) | AID 686970;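 also: NT is the 2HG producing partner of a matched IDH1 knockdown line; potency is read from the fitted curve at half-maximal effect; 0% = DMSO-treated cells and -100% = media-only wells without cells; nearly all actives have a fitted effect of over 55% in size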
#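 Toxicity toward the 2HG-producing NT line was scored as %Activity, normalised to DMSO and no-cell wells, from CellTiter-Glo luminescence after 48 hours' treatment.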
# HT1080 IDH1KD tx – kills HT-1080 cells with IDH1 knockdown; HT-1080 IDH1 knockdown viability, ATP luminescence, 48 h; Potency, µM (doses to about 46.1 µM), inactives show at the top dose activity, negative = toxicity, hits mostly cytotoxic; actives 2% (n = 360,000);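 also: potency is read from the fitted curve at half-maximal effect; 0% = DMSO wells and -100% = cell-free medium wells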
#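 Viability of IDH1-knockdown HT-1080 fibrosarcoma cells was assessed by CellTiter-Glo after 48 h at 37 °C with titrated compound; concentration-effect curves were classified by fit quality and response size.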
# TDP1 cell CPT – growth inhibition of DT40 Tdp1-/-;hTDP1 cells with camptothecin (screen for TDP1 inhibitors); chicken DT40 Tdp1-/-;hTDP1 cells + 20 nM CPT, ATP luminescence, 48 h; Potency, µM (top dose mostly 46.2 µM), inactives show top-dose activity change, negative = growth inhibition, hits mostly inhibitors; actives 12% (n = 420,000); AID 686979; also: potency is read from the fitted curve at half-maximal effect; nearly all actives have a fitted effect of over 55% in size
#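 Chicken DT40 Tdp1-/- cells complemented with human TDP1, 400 cells/well, exposed to compounds plus 20 nM camptothecin for at least 48 h at 37 C; viability read as ATP content by CellTiter-Glo luminescence.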
# DT40 TDP1 no CPT – qHTS for Inhibitors of human tyrosyl-DNA phosphodiesterase 1 (TDP1): qHTS in cells in absence of CPT; Potency, µM (highest dose often 46.2 µM), without a hit: at the top dose activity change, negative = growth inhibition, hits mostly inhibitors; actives 15% (n = 420,000); DT40 Tdp1-/- hTDP1 cells, no CPT, ATP luminescence, 48 h; also: potency is read from the fitted curve at half-maximal effect; nearly all actives have a fitted effect of over 55% in size
#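 Chicken DT40 Tdp1-/- cells complemented with human TDP1, screened without camptothecin (DMSO vehicle only), 400 cells/well. Compounds pin-transferred, cells incubated at 37 °C for at least 48 hr. Growth read as ATP-dependent luminescence (CellTiter-Glo, 30 min at RT).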
# IL1B secr inh – inhibitors of inflammasome signaling (IL-1 beta secretion); THP-1 LPS/ATP IL-1B secretion, AlphaLISA, 16 h; hits give low values; activity change, % at 57.5 µM; actives 4.7% (n = 360,000); AID 743279; in the data active = activity change below about -50%; inconclusive = mostly about -30% to -49%
#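 THP-1 cells pretreated 1 hr with compounds (up to 57.5 uM final), then stimulated with LPS (250 ng/mL final) plus ATP (1.25 mM final); secreted IL-1B measured by AlphaLISA after 16 hr, decreased signal indicating inhibition.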
# 12-LOX inh – blocks human arachidonate 12S-lipoxygenase; Potency, µM (titrated, usually from 108 µM), inactives show top-dose activity change, negative = inhibition, hits mostly inhibitors; purified 12hLO, xylenol orange hydroperoxide absorbance; actives 1.1% (n = 580,000); P18054; also: potency is read from the fitted curve at half-maximal effect
# Target sequence (P18054 whole entry, looked up): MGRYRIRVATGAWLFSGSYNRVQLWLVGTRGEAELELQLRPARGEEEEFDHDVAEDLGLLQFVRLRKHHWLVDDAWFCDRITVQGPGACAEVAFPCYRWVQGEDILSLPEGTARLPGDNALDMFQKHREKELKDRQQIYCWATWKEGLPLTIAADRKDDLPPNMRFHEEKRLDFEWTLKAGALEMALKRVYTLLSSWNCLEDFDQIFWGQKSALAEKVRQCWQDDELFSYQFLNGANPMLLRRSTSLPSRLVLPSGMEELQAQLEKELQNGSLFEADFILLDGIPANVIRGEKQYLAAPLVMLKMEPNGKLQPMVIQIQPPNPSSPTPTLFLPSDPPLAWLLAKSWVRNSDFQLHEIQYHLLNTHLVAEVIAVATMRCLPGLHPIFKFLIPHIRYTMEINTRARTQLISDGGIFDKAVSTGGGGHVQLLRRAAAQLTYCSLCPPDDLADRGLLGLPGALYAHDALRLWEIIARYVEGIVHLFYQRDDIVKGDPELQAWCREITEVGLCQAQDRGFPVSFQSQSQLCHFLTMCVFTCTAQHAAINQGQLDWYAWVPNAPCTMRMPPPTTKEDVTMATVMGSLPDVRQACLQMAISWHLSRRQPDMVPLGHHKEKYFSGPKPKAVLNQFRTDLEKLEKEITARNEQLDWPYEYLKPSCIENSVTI
#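 Purified human 12hLO at 150 nM in 25 mM Hepes, 0.01% Triton X-100, pH 7.0, preincubated 15 min at room temperature with compound. Reaction started with 40 uM arachidonic acid, 30 min at room temperature. Hydroperoxide measured by Fe-xylenol orange, 573/405 nm absorbance ratio.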
# The depositor's hits bear a star; ? = inconclusive; / = no result given; [ ] = remark or other dose. Unless noted, calls follow the shape of the dose curve; as a rule, active = well fitted curve in the direction sought with a large enough effect; inconclusive = small, poorly fitted or top-dose-only effect, or another doubt; inactive = no such curve, though single readings can be large; an effect the other way counts as inactive or inconclusive. Unless noted, % is scaled to controls: 0 for no effect and ±100 for the full control effect.
SMILES,HT1080-NT tox,HT1080 IDH1KD tx,TDP1 cell CPT,DT40 TDP1 no CPT,IL1B secr inh,12-LOX inh
Cc1cc(Br)ccc1NC(=O)CCn1cnc2c1c(=O)n(C)c(=O)n2C,/,/,/,/,/,-24%
Cc1occc1C(=O)Nc1sc2c(c1C#N)CCC(C(C)(C)C)C2 (stereo not drawn),/,/,/,/,/,-7%
CCC(=O)N1C[C@@H]2CCCN3CCC[C@@H]([C@H]23)[C@H]1CCCC(=O)NC,/,/,/,/,/,33%
CCCc1ccc(C(=O)NC(=O)c2ccccc2O)cc1,?,?,2.3µM*,2.9µM*,34,148%
CCCC(=O)Nc1c2c(nc3ccccc13)N(c1ccccc1)CC2,?,26µM*,?,?,0,/
CCc1nc2nc(C)c(NS(=O)(=O)c3cccs3)c(=O)n2[nH]1,?,10%,-5%,-13%,11,6.3µM*
NC(=S)N/N=C/c1ccccc1OC(=O)/C=C/c1ccccc1,4%,-1%,5.2µM*,0.52µM*,?,5.6µM*
CC(=O)Nc1ccc(S(=O)(=O)N2CCN=C2SCc2ccccc2C)cc1,-3%,-2%,?,16µM*,-3,-10%
CC(C)Oc1ccc(-c2noc(-c3nnn4c3COC(c3ccc(F)cc3)C4)n2)cc1 (stereo not drawn),/,/,/,/,/,49%
CC(C)NC(=O)N(C)C[C@H]1OCCCC[C@@H](C)Oc2ccc(NC(=O)C3CCCCC3)cc2C(=O)N([C@H](C)CO)C[C@@H]1C,-1%,-1%,?,12µM*,-12,?
Cc1ccc(C)c(N2CCN(C(=O)C3CCN(c4nnc(-n5cccc5)s4)CC3)CC2)c1,/,/,/,/,/,-5%
Cc1ccc(-n2c(=O)c3cccnc3n2CC(=O)NCc2ccc(Cl)cc2)cc1,/,/,-5%,-11%,/,-21%
C[C@H](CO)N1C[C@H](C)[C@@H](CN(C)C(=O)Nc2ccccc2)Oc2ccc(NC(=O)Nc3ccc(C(F)(F)F)cc3)cc2C1=O,-27%,?,?,?,-10,-9%
CC(C)c1ccc(CC(=O)N2CCC2(C)C(=O)Nc2cnc3ccccc3c2)cc1 (stereo not drawn),?,?,16µM*,?,-20,5%
CC(C)N(CCNC(=O)c1ccc2ccccc2n1)C(C)C,/,/,/,/,/,15%
CC(C)CNC(=O)c1cc([N+](=O)[O-])ccc1N1CCOCC1,0%,-10%,0%,-15%,0,-21%
CC(=O)Nc1ccc(NC(=O)C2CCN(c3ccc4nnc(C(C)C)n4n3)CC2)cc1,/,/,/,/,/,2%
NS(=O)(=O)c1ccc(NC(=O)Nc2ccc(Cl)cc2)cc1,-6%,-5%,-7%,16µM*,-17,-7%
O=C(Nc1c(C(=O)Nc2ccc(F)cc2)oc2ccccc12)c1ccccc1F,/,/,?,21µM*,/,0%
CC(C)(C)[C@@H]1COC(=O)[C@H](Cc2ccc(F)cc2)C/C=C\C[C@@H](CC(=O)N(CCO)Cc2ccccc2)C(=O)N1,-1%,2%,16µM*,21µM*,-3,-4%
CC(=O)CC1c2cc(F)ccc2C=C(c2ccsc2)N1c1ccc(-c2ccc(C(N)=O)cc2)cc1 (stereo not drawn),?,?,?,?,-3,?
O=C(NC(=S)Nc1nc(-c2ccccc2)cs1)c1cncc(Br)c1,?,-7%,-10%,-10%,11,2%
CC(=O)c1ccc(NC(=O)C[n+]2ccc(N(C)C)cc2)cc1,?,-2%,-13%,-11%,22,-9%
COc1ccc(-c2c(C3=CCCCC3)oc3ccc(-c4ccc5c(c4)OCO5)cc23)cn1,9%,5%,?,15µM*,-12,?
OCCCN=c1cc(-c2ccccc2)oc2ccc(Cl)cc12,?,?,?,18µM*,-102*,?
SMILES,HT1080-NT tox,HT1080 IDH1KD tx,TDP1 cell CPT,DT40 TDP1 no CPT,IL1B secr inh,12-LOX inh
Cc1ccc(NC(=O)c2oc3ccccc3c2NC(=O)C2CCCO2)cc1C (stereo not drawn),-30%,-22%,10µM*,8.2µM*,-5,0%
O=C(CSc1ccc2c(c1)OCCO2)N1CCN(c2ccccc2O)CC1,-3%,0%,23µM*,23µM*,0,-8%
O=C(Nc1ccc(F)cc1)c1ccccc1F,3%,9%,-9%,-16%,6,11%
CC(=O)Nc1ccc(Nc2nnc(-c3ccc(C)c(S(=O)(=O)NCC4CCCO4)c3)c3ccccc23)cc1 (stereo not drawn),-4%,-2%,-3%,3%,-10,18%
CC(Nc1nc(-c2ccccc2)nc2ccccc12)c1ccccc1 (stereo not drawn),?,-17%,?,?,-23,-10%
O=C(COc1ccc2ccc(=O)oc2c1)N1CCN(c2ccc(F)cc2)CC1,-8%,5%,?,23µM*,-15,-21%
COc1ccc(-c2noc(CSc3nnc(Cc4ccccc4)n3-c3cccc(C)c3)n2)cc1OC,?,?,16µM*,21µM*,-64*,11%
N=C1/C(=C/c2ccc(-c3cccc(C(=O)O)c3)o2)C(=O)N=C2SC=C(c3ccccc3)N12,-16%,2%,?,-18%,39,28µM*
O=C(Nc1ccc2c(c1)OCCO2)C(=O)c1c[nH]c2ccc(Br)cc12,/,/,/,/,/,-55%
Cc1oc(-c2nc(C#N)c(NC(C)c3ccccc3)o2)cc1S(=O)(=O)N(C)C (stereo not drawn),/,/,/,/,/,-3%
Cc1cc(S(=O)(=O)NCc2ccccc2)ccc1OCC(=O)Nc1cccc([N+](=O)[O-])c1,-21%,?,18µM*,21µM*,?,-2%
CN1CCOc2c(C(=O)NCCN3CCNC3=O)cc(-c3ccc(O)c(F)c3)cc21,/,/,/,/,/,-5%[176 µM]
Cn1c(Sc2ccc(Br)cc2)c(C=O)c2ccccc21,?,26µM*,?,13µM*,-81*,1%
Cc1sc2ncnc(N3CCC(C(=O)NNC(=O)c4ccc(Cl)cc4)CC3)c2c1C,-9%,-6%,16µM*,15µM*,-81*,1%
